# Screening results (PubChem BioAssay)
# Only some compounds are listed: those with a hit (about 4% of all), similar ones and a draw of the others.
# aDG glyco act: increases alpha dystroglycan glycosylation | Pro5-aDG cells, alpha-DG glycosylation AlphaScreen (IIH6); 0% Pro5, 100% B10-LARGE cell signal | activation, % at 10 µM | 360,000 compounds, 0.22% hits | AID 624168;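 active means activation of at least 8% versus controls, or a plate z-score of at least 8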;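 further: Pro5 are CHO cells carrying HIG-tagged alpha-DG that lacks glycosylation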
# ADAM10 inh: inhibitors of human ADAM10. O14672. recombinant ADAM10, EDANS/DABCYL FRET peptide cleavage, 3 h. inhibition, % at 7 µM. 370,000 compounds, 0.62% hits;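 active means inhibition above a per-campaign cutoff equal to the mean of compounds falling between control-based bounds plus 3 SD, cut at about 20% in these data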;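 further: 0% = DMSO wells while the 100% control is not disclosed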
# GRIN3A LBD mod: modulators (binders) of human NR3A ligand-binding domain; NR3A LBD differential scanning fluorimetry, Tm shift; 0% = protein alone, 100% = glycine-bound protein; Tm shift relative to glycine control, % at 25 µM; 340,000 compounds, 2.5% hits;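 active means melting temperature shift of at least 10% of the positive control shift, at one fixed dose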
# FAS TE block: FAS thioesterase (human) inhibition | P49327 | recombinant FAS-TE, OMFH fluorogenic substrate, fluorescence endpoint | inhibition, % at 15 µM | 360,000 compounds, 0.67% hits;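 active means compounds whose normalised, plate-corrected inhibition of enzyme fluorescence in the single-dose primary screen is 50% or more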;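 further: 0% = DMSO with enzyme and 100% = substrate without enzyme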
# ADAM17 inh: ADAM17 inhibition, QFRET primary screen; P78536; recombinant ADAM17, EDANS/DABCYL FRET peptide cleavage; inhibition, % at 6.95 µM; 370,000 compounds, 0.83% hits;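 active means inhibition above the mean of compounds lying between control limits plus 3 SD, set per campaign, cut at about 8.5% in these data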;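 further: 0% = DMSO-only wells as the low control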
# Target sequence (P78536 215-824 limits assumed): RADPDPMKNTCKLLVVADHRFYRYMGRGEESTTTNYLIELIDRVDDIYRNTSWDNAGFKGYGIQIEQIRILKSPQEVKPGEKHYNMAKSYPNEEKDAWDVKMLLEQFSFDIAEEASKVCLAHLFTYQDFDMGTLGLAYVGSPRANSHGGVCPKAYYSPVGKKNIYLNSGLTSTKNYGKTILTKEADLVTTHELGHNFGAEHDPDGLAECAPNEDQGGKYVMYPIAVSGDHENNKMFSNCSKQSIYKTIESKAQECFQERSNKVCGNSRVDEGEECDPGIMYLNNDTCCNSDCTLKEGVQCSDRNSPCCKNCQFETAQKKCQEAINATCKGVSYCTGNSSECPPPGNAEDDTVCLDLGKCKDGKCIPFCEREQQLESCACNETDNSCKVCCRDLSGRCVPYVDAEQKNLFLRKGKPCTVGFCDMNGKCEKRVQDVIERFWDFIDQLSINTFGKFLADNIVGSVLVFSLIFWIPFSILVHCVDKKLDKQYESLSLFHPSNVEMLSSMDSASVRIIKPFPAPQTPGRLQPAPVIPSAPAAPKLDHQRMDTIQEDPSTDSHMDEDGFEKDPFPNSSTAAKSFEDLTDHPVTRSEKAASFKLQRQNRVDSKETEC
# FAS-TE conf: FAS thioesterase (human) inhibition, confirmation | shares compounds with FAS TE block | recombinant FAS-TE, OMFH fluorogenic substrate, fluorescence | inhibition, % at 15 µM | 2,300 compounds, 45% hits;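 active means compounds inhibiting the enzyme by at least 50% at 15 µM in any one of the replicates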;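 further: 0% = enzyme with DMSO only and 100% = wells lacking enzyme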
# * hit, by the source's call; i = inactive; x = no result given.
SMILES,aDG glyco act,ADAM10 inh,GRIN3A LBD mod,FAS TE block,ADAM17 inh,FAS-TE conf
O=C(CSc1ccc([N+](=O)[O-])cc1)NCC1CCCCC1,0,-1,2,55*,1,62*
O=C(Nc1nnc(-c2ccccc2Cl)s1)C1CCN(S(=O)(=O)c2ccc(Cl)cc2)CC1,0,4,-2,72*,1,9
COc1cc(/C=N/NC(=S)NC2CC3CCC2C3)ccc1O (stereo not given),0,-16,-3,17,-8,x
COC(=O)c1cc(C(=O)Nc2nnc(C3CC3)s2)cc([N+](=O)[O-])c1,0,-6,-7,51*,-3,60*
CCCc1cc(=O)[nH]c(SCC(=O)N(Cc2ccccc2)C(C)C)n1,0,2,-2,-6,3,x
CCOC(=O)c1cc(-c2ccccc2)sc1NC(=O)C(C)N1C(=O)c2ccccc2C1=O (stereo not given),0,4,-3,57*,-5,-2
O=C(COC(=O)c1cc([N+](=O)[O-])ccc1N1CCOCC1)c1ccc(F)cc1,0,3,0,69*,0,40*
Cc1cccc(OCCNC(=O)c2ncn[nH]2)c1,0,-3,-1,-12,5,x
C/C(=N\Nc1ccccc1[N+](=O)[O-])c1ccccc1O,0,-3,1,10,1,x
Cc1nn(-c2ccccc2)c(N)c1C1(O)C(=O)N(C)c2ccccc21 (stereo not given),0,1,4,-11,-4,x
COc1ccc2c(c1)OC[C@H]1[C@H]2N2C(=O)c3cc(Br)ccc3NC(=O)[C@@]2(C)[C@H]1c1ccccc1,0,x,-2,86*,x,-4
COc1ccc(-c2c([C@H]3[C@H]4C=CC[C@@H](C)[C@@H]4C(=O)N3Cc3ccccc3)ccc3ccccc23)cc1OC,0,8,-1,55*,-2,14
CCN(CC)C(=O)C1CCCN(c2ccc([N+](=O)[O-])cc2/C=N/NC(=O)c2cccc(O)c2)C1 (stereo not given),0,13,-6,66*,-1,68*
CCNC(=S)NNC(=O)c1cc(-c2ccc(OC)cc2)nc2ccccc12,0,-176,-12,2,-50,x
CCOC1=C2CN(S(=O)(=O)c3ccc(C)cc3)[C@H](c3ccccc3)C[C@H]2n2c(=O)n(-c3ccccc3)c(=O)n2C1,0,2,x,70*,0,14
Cc1nn(-c2ccccn2)c2c1C(c1ccccc1Cl)C1=C(N2)c2ccccc2C1=O (stereo not given),0,2,-9,53*,5,3
C/C(C=NNC(=O)c1cc(-c2ccc(C)c(C)c2)n[nH]1)=C/c1ccco1,x,-7,x,x,-1,x
CCCNC(=O)/C(=C/c1cn(S(=O)(=O)N(C)C)c2ccccc12)NC(=O)c1ccc(OC)cc1,0,-5,2,81*,0,88*
CCOC(=O)c1[nH]c2c(c1C)C(=O)CC(c1ccc(F)cc1)C2 (stereo not given),0,-4,0,-3,0,x
CC1CC(C)CN(S(=O)(=O)c2ccc(F)c(C(=O)Nc3ccc(Cl)cc3F)c2)C1 (stereo not given),0,6,-3,-3,0,x
N#CCCN(CCC#N)S(=O)(=O)c1ccc(C(=O)Nc2nc(-c3ccccc3)c(C(=O)c3ccccc3)s2)cc1,0,-4,12*,58*,-2,12
COc1ccc(NC(=O)CCC(=O)OCC(=O)c2ccc(Oc3ccc([N+](=O)[O-])cc3)cc2)cc1,0,-1,2,-4,1,x
O=C(NC1CCCCC1)N1CCc2ccccc2C1,0,0,1,4,-2,x
N#Cc1ccc(OC(=O)c2cnccn2)cc1,0,-1,0,-1,-2,x
CCCCCCn1c(=O)c(F)cn(Cc2ccc(OC)c([N+](=O)[O-])c2)c1=O,0,5,-15,58*,0,57*
SMILES,aDG glyco act,ADAM10 inh,GRIN3A LBD mod,FAS TE block,ADAM17 inh,FAS-TE conf
CC(C)C(=O)N1CCC2(CC1)Oc1ccc(Cl)cc1C(=O)C21CC(c2ccc(Cl)cc2)=NO1 (stereo not given),0,12,1,50*,6,8
CC(C)(C)c1ccc(/C=N/Nc2ccc(C(=O)O)cc2)cc1,0,1,-5,64*,0,77*
CCOc1ccc(-c2ccc(NS(=O)(=O)c3cc([N+](=O)[O-])c(C)c([N+](=O)[O-])c3)cc2)nn1,0,4,3,84*,1,83*
CC12CC3OC3CC1CCC1C2CCC2(C)C1CCC21OCCO1 (stereo not given),0,-11,-3,12,-1,x
O=C(O)COc1ccccc1C=NNc1ccc([N+](=O)[O-])cc1S(=O)(=O)Nc1ccc(Cl)cc1,2,-8,24*,50*,-7,62*
O=C1C=C(c2ccc(F)cc2OCc2ccccc2)C[C@@H](c2ccc(F)cc2)C1,0,-2,3,28,-1,x
O=C(c1ccc2c(c1)OCO2)N1CCC2(CC1)Oc1ccc(Cl)cc1C(=O)C21CC(c2ccccc2)=NO1 (stereo not given),0,-1,-2,54*,0,6
CN1C(=O)/C(=C\c2cc(N=Nc3ccccc3)ccc2O)SC1=S,0,7,-2,66*,2,38*
Cc1ccc(S(=O)(=O)N2C[C@H]3C(=O)C[C@@H]4C(=O)N(c5ccccc5)C(=O)[C@@H]4[C@@H]3C[C@H]2c2cccc(Cl)c2)cc1,0,-8,x,85*,-4,1
CCOC(=O)Nc1cccc(C(=O)O)c1,0,-1,1,-4,1,x
COCCCNC(=O)C[C@H]1C[C@H](C(=O)N2CCOCC2)[C@@]2(CCC3CCCC3)c3[nH]c4ccc(Cl)cc4c3CCN2C1=O,0,0,3,86*,1,34
C[C@H](CO)N1C[C@H](C)[C@@H](CN(C)C(=O)Nc2ccc3c(c2)OCO3)Oc2ccc(NC(=O)Cc3ccccc3)cc2C1=O,0,-5,-2,-5,-3,x
Cc1ccc(CS(=O)(=O)c2ncc(Cl)c(C(=O)Nc3ccc(OC(F)F)cc3)n2)cc1,-1,7,-5,52*,-1,43
Cc1ccc2nc(/N=C(\N)NC(=O)N3c4ccccc4Sc4ccccc43)nc(C)c2c1,0,-8,-1,55*,-5,-5
O=C(Nc1cccnc1Cl)c1cc2c(s1)-c1ccccc1OC2,0,i,0,0,-321,x
COC(=O)c1ccccc1NC(=S)NC(NC(=O)COc1ccccc1)C(Cl)(Cl)Cl (stereo not given),0,-3,6,71*,4,37
